In PubChem BioAssay (NCI):
Where “and” joins values, the source holds several entries; their conditions need not be identical. Equal values may be shown once. The panel holds about 79,000 compounds, 15% with a hit somewhere; the sample as a whole holds those more often. Cut-off read from the data, not from the text of the source: active = growth inhibition above about 70%; inactive = the rest.

Legend:
[1] = NCI Yeast Anticancer Drug Screen. Data for the rad50 strain (AID 155);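 note: 0% = growth of vehicle-only cultures of the same strain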; conditions: S. cerevisiae rad50 strain growth inhibition, hits give high values; at 50.0 µM unless noted
Procedure, shortened: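 A DNA repair-deficient yeast mutant serves as the test organism; compound-induced growth inhibition is calculated against vehicle-treated cells.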

[2] = NCI Yeast Anticancer Drug Screen. Data for the mec2-1 strain (AID 157); conditions: S. cerevisiae mec2-1 strain, hits give high values; at 50.0 µM unless noted
Procedure, shortened: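 mec2-1 yeast strain, carrying an alteration in DNA damage repair or cell cycle control, was exposed to compounds; growth inhibition was measured relative to vehicle-treated controls.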

[3] = NCI Yeast Anticancer Drug Screen. Data for the sgs1 mgt1 strain (AID 161);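 note: 0% = growth of cultures given vehicle only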; conditions: S. cerevisiae sgs1 mgt1 strain, hits give high values; at 50.0 µM unless noted
Procedure, shortened: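 Compounds are added to genetically altered yeast, and growth is compared with cultures given vehicle alone to give percent inhibition.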

[4] = NCI Yeast Anticancer Drug Screen. Data for the cln2 rad14 strain (AID 165);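 note: 0% = growth equal to vehicle treated cultures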; conditions: S. cerevisiae cln2 rad14 strain, hits give high values; at 50.0 µM unless noted
Procedure, shortened: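 Yeast carrying cln2 and rad14 alterations (cell cycle control and DNA damage repair) were exposed to compounds. Growth inhibition was measured against vehicle-treated controls.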

[5] = NCI Yeast Anticancer Drug Screen. Data for the bub3 strain (AID 167); conditions: S. cerevisiae bub3 mutant strain, hits give high values; at 50.0 µM unless noted
Procedure, shortened: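 Inhibition values come from growth of compound-treated mutant yeast normalised to vehicle-treated controls.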

[6] = NCI Yeast Anticancer Drug Screen. Data for the mlh1 rad18 strain (AID 175); conditions: S. cerevisiae mlh1 rad18 strain growth inhibition, hits give high values; at 50.0 µM unless noted
Procedure, shortened: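 Growth inhibition of the yeast strain was measured after compound exposure and expressed relative to vehicle-treated controls. The strain carries defined defects in DNA damage repair.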

Measured: growth inhibition

CN(N=O)C(=O)NCCCCCNC(=O)N(C)N=O
inactive: [1] 7.6% | [2] 12.8% | [3] 14.1% | [4] -132% | [5] 10.5% | [6] -4.85%

Cc1nc(Nc2cccc(Cl)c2)c2cnn(-c3ccc(Cl)cc3)c2n1
inactive: [1] -2.5% | [2] -0.25% | [3] 1.1% | [4] -41.4% | [5] -0.45% | [6] -4.35%

CNc1cc([N+](=O)[O-])ccc1Br
inactive: [1] 10.2% | [2] 4.2% | [3] -1.1% | [4] -2.95% | [5] 7.5% | [6] -14.9%

Nc1cc(S(=O)(=O)O)c(O)c2c1C(=O)c1c(O)c(S(=O)(=O)O)cc(N)c1C2=O
inactive: [1] -17.6% | [2] -1.75% | [3] -2.55% | [4] -12.8% | [5] -9.35% | [6] -18%

COC1=C2CC(C)CC(OC)C(O)C(C)/C=C(\C)C(OC(N)=O)C(OC)/C=C\C=C(/C)C(=O)NC(=C(/C=N/N(C)C)C1=O)C2=O (stereo not drawn)
inactive: [1] -11.3% | [2] -63.5% | [3] -35% | [4] 3.5% | [5] -16.9% | [6] -25.8%

CCOC(=O)/C(Cc1cc[n+]([O-])cc1)=N/O
inactive: [1] 33.5% | [2] 27.3% | [3] 15.2% | [4] 13.5% | [5] 13.6% | [6] 20.5%

N#CC(NNC(=O)Cc1ccccc1)c1ccc(O)cc1 (stereo not drawn)
inactive: [1] -18.1% | [2] -22.6% | [3] -37.1% | [4] -7.05% | [5] -25.6% | [6] -32.5%

O=[N+]([O-])c1ccc(N/N=C2/CC3CCC2C3)c([N+](=O)[O-])c1 (stereo not drawn)
inactive: [1] -4.3% | [2] -21.4% | [3] 0.8% | [4] -7.05% | [5] 5.6% | [6] 0.55%

O=C(NCCCN1CCN(CCCNC(=O)Nc2ccc(N=Nc3ccccc3)cc2)CC1)Nc1ccc(N=Nc2ccccc2)cc1
inactive: [1] -0.95% | [2] 16.3% | [3] 0.65% | [4] -3.3% | [5] -1.8% | [6] 14.6%

CN(C)CCN1CC2Cc3ccccc3C1c1ccccc12 (stereo not drawn)
inactive: [1] 24.1% | [2] -6.5% | [3] -3.5% | [4] 28.9% | [5] 43.4% | [6] 9.1%

COC(=O)C(C(=O)C(=O)Nc1ccccc1OC)c1csc(-n2nc(-c3ccccc3)cc2-c2ccccc2)n1 (stereo not drawn)
inactive: [1] 0.65% | [2] -7.85% | [3] -11.2% | [4] 21.4% | [5] 52.1% | [6] 4.95%

O=S(=O)(O)CCCOC1COc2ccccc2OCCOCCOc2ccccc2OC1
inactive: [1] -0.65% | [2] 1.65% | [3] -15.5% | [4] -6.45% | [5] -4.1% | [6] -7.55%

COc1ccc(NC(Nc2ccc(OC)cc2)C(Cl)(Cl)Cl)cc1
inactive: [1] 15.1% | [2] 9.5% | [3] 13% | [4] -11.2% | [5] -4.55% | [6] -8.6%

O=C(O)c1ccccc1C(=O)Nn1cnnc1
inactive: [1] -7.55% | [2] 1.15% | [3] -25.9% | [4] 17.2% | [5] -8.1% | [6] -0.1%

COC1C(O)C(n2ncc3c(SC)nc(SC)nc32)OC1C(O)CO (stereo not drawn)
inactive: [1] 16.3% | [2] -3.95% | [3] -16.2% | [4] 8.95% | [5] -4% | [6] 14.4%

COC(=O)/C(=C(\C)NC(C)=O)c1c(C(=O)OC)[nH]c2ccccc12
inactive: [1] -6.85% | [2] -12.5% | [3] -9.15% | [4] 4.15% | [5] -3% | [6] -111%

C=CC[Si](CC=C)(OCC)OCC
inactive: [1] 9.65% | [2] -21.9% | [3] 7.05% | [4] 20.7% | [5] -6.9% | [6] 23.2%

O=C1C(NCCc2cc(Br)c(O)c(Br)c2)=CC(=O)c2ncccc21
inactive: [1] 31.9% | [2] 37% | [3] 33.9% | [4] 18.2% | [5] 34% | [6] 28.4%

NS(=O)(=O)c1ccc(N=Nc2ncccc2O)cc1
inactive: [1] 19.4% | [2] 3.4% | [3] -12.3% | [4] -30.6% | [5] -44% | [6] 20.6%

CC1(C)CNC[C@]2(C)OCCCO[C@@]3(C)CNCC(C)(C)NC(=O)[C@](C)(CNCC(C)(C)NC3=O)OCCCO[C@](C)(CNCC(C)(C)NC2=O)C(=O)N1
inactive: [1] -33.2% | [2] -22.2% | [3] -32.1% | [4] 0.5% | [5] -17.1% | [6] -46.2%

NC(=O)C(=CN1C(=O)CC(=O)NC1=S)C(N)=O
inactive: [1] -29.8% | [2] -34% | [3] -11.6% | [4] -13.8% | [5] -26.6% | [6] 13.5%

Cc1ccc(S(=O)(=O)OCCN(CCOS(=O)(=O)c2ccc(C)cc2)c2cccc([N+](=O)[O-])c2)cc1
inactive: [1] 22.9% | [2] 8.85% | [3] 7.85% | [4] 22.4% | [5] -0.3% | [6] 21.4%

CCOC(=O)/C(=C\c1ccccc1)c1ccccc1
inactive: [1] 7.15% | [2] 5.5% | [3] 9.65% | [4] 7.85% | [5] 27.1% | [6] -6.8%

Cc1cc(=O)[nH]c2[nH]c(=O)ccc12
inactive: [1] -11.4% | [2] 0.05% | [3] -1.5% | [4] -6.35% | [5] -2.2% | [6] 2%

CN(C)c1ccc(/C=C2\C(=O)/C(=C\c3ccc(N(C)C)cc3)c3ccccc32)cc1
inactive: [1] 2.95% | [2] -4.25% | [3] -13.8% | [4] -12.5% | [5] 1.05% | [6] 2.95%

CSC(=N)N
inactive: [1] -8.55% and -15.6% | [2] -18.2% and -17.4% | [3] -52.2% | [4] -46% | [5] 1.45% | [6] -2.95% and -29.8%

CC(=O)OCC(C)(O)C#N (stereo not drawn)
inactive: [1] -19.8% | [2] -0.2% | [3] 11.3% | [4] 4.05% | [5] -5.35% | [6] -22.6%

C=CC(=O)NC12CC3CC(CC(C3)C1)C2
inactive: [1] -4.45% | [2] -0.3% | [3] -8.1% | [4] -23.9% | [5] -15.6% | [6] 0.05%

O=C(O)c1ccc(Nc2c3ccccc3nc3ccccc23)cc1
inactive: [1] 49% | [2] 11.6% | [3] 37.3% | [4] 17.2% | [5] 26.8% | [6] 24.6%

CC1CCC(C(=O)O)(C(Br)C(=O)O)CC1 (stereo not drawn)
inactive: [1] -14.5% | [2] -12.7% | [3] -12.8% | [4] -27.9% | [5] -20.8% | [6] -3.3%

CCS(=O)(=O)c1ccc(NC(=O)OC2CCC3(C)C(=CCC4C3CCC3(C)C(C(C)CCCC(C)C)CCC43)C2)cc1 (stereo not drawn)
inactive: [1] 21.5% | [2] 6.15% | [3] 10.2% | [4] 20.4% | [5] -3.25% | [6] 3.65%

O=[N+]([O-])c1cccc(/C=C/c2ccnc3ccccc23)c1
inactive: [1] 10.2% | [2] -13.1% | [3] 2.95% | [4] 5.65% | [5] 19.4% | [6] 4.15%

CCOC(=O)C(Cc1c[nH]c2c(N(CCO)CCO)cccc12)(NC(C)=O)C(=O)OCC
inactive: [1] -0.45% | [2] -17.2% | [3] 16% | [4] 21.7% | [5] -5.55% | [6] 9.95%

CC(=O)/C=C/N1CCOCC1
inactive: [1] 3.25% | [2] -9.55% | [3] -9.6% | [4] -16.9% | [5] 19.6% | [6] -5.65%

Cc1ccc(S(=O)(=O)CBr)cc1
inactive: [1] 5.35% | [2] 14% | [3] 6.9% | [4] 3.3% | [5] 4.6% | [6] 5.2%

O=C(C[n+]1ccccc1)c1ccc(O)c(I)c1
inactive: [1] -5.4% | [2] 7.65% | [3] 21.9% | [4] 21.7% | [5] 0.35% | [6] 7.4%

CC1CC(C)OC(c2ccccc2Cl)O1 (stereo not drawn)
inactive: [1] 24.6% | [2] 12.4% | [3] 6.3% | [4] -8.1% | [5] 12.7% | [6] 25%

CCOc1ccccc1NC(=O)C(=O)C(C(=O)c1ccc2ccccc2c1)C1OC(=O)c2ccccc21 (stereo not drawn)
inactive: [1] -4% | [2] 4.35% | [3] 13.6% | [4] -50% | [5] 12.5% | [6] 0.45%

Cc1ccc(/C=C(/c2ccccc2)C(CC(=O)O)C(=O)O)cc1 (stereo not drawn)
inactive: [1] -4.75% | [2] -11.3% | [3] -6.85% | [4] -44.7% | [5] -6.35% | [6] -14.5%

CC(=O)NCCc1c[nH]c2ccc(Cl)cc12
inactive: [1] -33.5% | [2] 21.4% | [3] -27.4% | [4] -11.6% | [5] 26.8% | [6] -10.1%

CSc1ccc(C2NC(=O)NC2=O)cc1 (stereo not drawn)
inactive: [1] -10.2% | [2] -14.6% | [3] -1.95% | [4] -9% | [5] 4.95% | [6] -10.1%

CN(C)CC[N+]1=Nc2cccc3cccc(c23)N1
inactive: [1] -6.85% | [2] -8.6% | [3] -2.4% | [4] 1.55% | [5] -6.2% | [6] 3.9%

Nc1ccccc1S(=O)(=O)Nc1ccccc1
inactive: [1] 30.9% | [2] 18.9% | [3] 12.5% | [4] -10.3% | [5] -28.4% | [6] 21.4%
